# Measurements reported in article PMC11062922 (Nature Chemical Biology, 2023).
# Like-named read-outs stand apart in the source and are kept apart here.
# Columns and labels:
# Q6ZSR9 = Q6ZSR9 (human, UniProt Q6ZSR9); settings: read-out: apparent Kd, n = 1
# SIK2 = settings: read-out: apparent Kd, n = 1
# Q6ZSR9, sequence (Q6ZSR9 whole entry, looked up): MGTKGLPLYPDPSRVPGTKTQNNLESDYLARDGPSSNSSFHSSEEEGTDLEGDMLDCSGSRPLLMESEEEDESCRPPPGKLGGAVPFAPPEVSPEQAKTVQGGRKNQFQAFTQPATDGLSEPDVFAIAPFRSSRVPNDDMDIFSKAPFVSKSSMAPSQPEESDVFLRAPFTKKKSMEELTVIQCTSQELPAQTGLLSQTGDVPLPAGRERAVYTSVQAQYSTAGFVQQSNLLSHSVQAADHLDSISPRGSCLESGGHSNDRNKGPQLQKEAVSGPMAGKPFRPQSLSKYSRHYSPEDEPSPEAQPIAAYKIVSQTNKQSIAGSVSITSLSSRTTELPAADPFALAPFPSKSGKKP
substance,measurement,setting,value
Lestaurtinib,potency estimated from few doses,"Q6ZSR9; compound concentrations:100 nM and 1000 nM (sheet 'Lestaurtinib' of Supplementary Table 1),run:Lestaurtinib_03172_R2,Plate:MR031",54.5 nM
same,potency estimated from few doses,"Q6ZSR9; compound concentrations:100 nM and 1000 nM (sheet 'Lestaurtinib' of Supplementary Table 1),run:Lestaurtinib_03172_R3,Plate:MR031",57.5 nM
same,potency estimated from few doses,"Q6ZSR9; compound concentrations:100 nM and 1000 nM (sheet 'Lestaurtinib' of Supplementary Table 1),run:Lestaurtinib_03252_R1,Plate:MR032",61.3 nM
same,potency estimated from few doses,"Q6ZSR9; compound concentrations:100 nM and 1000 nM (sheet 'Lestaurtinib' of Supplementary Table 1),run:Lestaurtinib_03260_R2,Plate:MR033",113 nM
same,potency estimated from few doses,"Q6ZSR9; compound concentrations:100 nM and 1000 nM (sheet 'Lestaurtinib' of Supplementary Table 1),run:Lestaurtinib_03260_R3,Plate:MR033",79.5 nM
same,potency estimated from few doses,"SIK2; compound concentrations:100 nM and 1000 nM (sheet 'Lestaurtinib' of Supplementary Table 1),run:Lestaurtinib_02339_R2,Plate:MR001",44.6 nM
same,potency estimated from few doses,"SIK2; compound concentrations:100 nM and 1000 nM (sheet 'Lestaurtinib' of Supplementary Table 1),run:Lestaurtinib_02364_R1,Plate:MR002",53.6 nM
same,potency estimated from few doses,"SIK2; compound concentrations:100 nM and 1000 nM (sheet 'Lestaurtinib' of Supplementary Table 1),run:Lestaurtinib_02367_R1,Plate:MR003",51.8 nM
same,potency estimated from few doses,"SIK2; compound concentrations:100 nM and 1000 nM (sheet 'Lestaurtinib' of Supplementary Table 1),run:Lestaurtinib_02367_R2,Plate:MR003",57.3 nM
same,potency estimated from few doses,"SIK2; compound concentrations:100 nM and 1000 nM (sheet 'Lestaurtinib' of Supplementary Table 1),run:Lestaurtinib_02367_R3,Plate:MR003",51.5 nM
same,potency estimated from few doses,"SIK2; compound concentrations:100 nM and 1000 nM (sheet 'Lestaurtinib' of Supplementary Table 1),run:Lestaurtinib_02381_R1,Plate:MR004",56.4 nM
same,potency estimated from few doses,"SIK2; compound concentrations:100 nM and 1000 nM (sheet 'Lestaurtinib' of Supplementary Table 1),run:Lestaurtinib_02381_R2,Plate:MR004",62.4 nM
same,potency estimated from few doses,"SIK2; compound concentrations:100 nM and 1000 nM (sheet 'Lestaurtinib' of Supplementary Table 1),run:Lestaurtinib_02381_R3,Plate:MR004",30.1 nM
same,potency estimated from few doses,"SIK2; compound concentrations:100 nM and 1000 nM (sheet 'Lestaurtinib' of Supplementary Table 1),run:Lestaurtinib_02407_R1,Plate:MR005",50.7 nM
same,potency estimated from few doses,"SIK2; compound concentrations:100 nM and 1000 nM (sheet 'Lestaurtinib' of Supplementary Table 1),run:Lestaurtinib_02407_R2,Plate:MR005",52.5 nM
same,potency estimated from few doses,"SIK2; compound concentrations:100 nM and 1000 nM (sheet 'Lestaurtinib' of Supplementary Table 1),run:Lestaurtinib_02422_R2,Plate:MR006",9.74 nM
same,potency estimated from few doses,"SIK2; compound concentrations:100 nM and 1000 nM (sheet 'Lestaurtinib' of Supplementary Table 1),run:Lestaurtinib_02422_R3,Plate:MR006",52.6 nM
same,potency estimated from few doses,"SIK2; compound concentrations:100 nM and 1000 nM (sheet 'Lestaurtinib' of Supplementary Table 1),run:Lestaurtinib_02437_R1,Plate:MR007",50.6 nM
same,potency estimated from few doses,"SIK2; compound concentrations:100 nM and 1000 nM (sheet 'Lestaurtinib' of Supplementary Table 1),run:Lestaurtinib_02437_R3,Plate:MR007",7.45 nM
same,potency estimated from few doses,"SIK2; compound concentrations:100 nM and 1000 nM (sheet 'Lestaurtinib' of Supplementary Table 1),run:Lestaurtinib_02438_R2,Plate:MR008",41.4 nM
same,potency estimated from few doses,"SIK2; compound concentrations:100 nM and 1000 nM (sheet 'Lestaurtinib' of Supplementary Table 1),run:Lestaurtinib_02438_R3,Plate:MR008",34.7 nM
same,potency estimated from few doses,"SIK2; compound concentrations:100 nM and 1000 nM (sheet 'Lestaurtinib' of Supplementary Table 1),run:Lestaurtinib_02443_R1,Plate:MR009",49.3 nM
same,potency estimated from few doses,"SIK2; compound concentrations:100 nM and 1000 nM (sheet 'Lestaurtinib' of Supplementary Table 1),run:Lestaurtinib_02443_R2,Plate:MR009",51 nM
same,potency estimated from few doses,"SIK2; compound concentrations:100 nM and 1000 nM (sheet 'Lestaurtinib' of Supplementary Table 1),run:Lestaurtinib_02443_R3,Plate:MR009",51.1 nM
same,potency estimated from few doses,"SIK2; compound concentrations:100 nM and 1000 nM (sheet 'Lestaurtinib' of Supplementary Table 1),run:Lestaurtinib_02473_R2,Plate:MR010",44.2 nM
same,potency estimated from few doses,"SIK2; compound concentrations:100 nM and 1000 nM (sheet 'Lestaurtinib' of Supplementary Table 1),run:Lestaurtinib_02473_R3,Plate:MR010",30.1 nM
same,potency estimated from few doses,"SIK2; compound concentrations:100 nM and 1000 nM (sheet 'Lestaurtinib' of Supplementary Table 1),run:Lestaurtinib_02482_R2,Plate:MR011",52.3 nM
same,potency estimated from few doses,"SIK2; compound concentrations:100 nM and 1000 nM (sheet 'Lestaurtinib' of Supplementary Table 1),run:Lestaurtinib_02482_R3,Plate:MR011",44.9 nM
same,potency estimated from few doses,"SIK2; compound concentrations:100 nM and 1000 nM (sheet 'Lestaurtinib' of Supplementary Table 1),run:Lestaurtinib_02487_R2,Plate:MR012",47.8 nM
same,potency estimated from few doses,"SIK2; compound concentrations:100 nM and 1000 nM (sheet 'Lestaurtinib' of Supplementary Table 1),run:Lestaurtinib_02487_R3,Plate:MR012",59.5 nM
same,potency estimated from few doses,"SIK2; compound concentrations:100 nM and 1000 nM (sheet 'Lestaurtinib' of Supplementary Table 1),run:Lestaurtinib_02496_R1,Plate:MR013",44.2 nM
same,potency estimated from few doses,"SIK2; compound concentrations:100 nM and 1000 nM (sheet 'Lestaurtinib' of Supplementary Table 1),run:Lestaurtinib_02496_R3,Plate:MR013",40.2 nM
same,potency estimated from few doses,"SIK2; compound concentrations:100 nM and 1000 nM (sheet 'Lestaurtinib' of Supplementary Table 1),run:Lestaurtinib_02566_R2,Plate:MR014",48.9 nM
same,potency estimated from few doses,"SIK2; compound concentrations:100 nM and 1000 nM (sheet 'Lestaurtinib' of Supplementary Table 1),run:Lestaurtinib_02566_R3,Plate:MR014",62.6 nM
same,potency estimated from few doses,"SIK2; compound concentrations:100 nM and 1000 nM (sheet 'Lestaurtinib' of Supplementary Table 1),run:Lestaurtinib_02572_R1,Plate:MR015",46 nM
same,potency estimated from few doses,"SIK2; compound concentrations:100 nM and 1000 nM (sheet 'Lestaurtinib' of Supplementary Table 1),run:Lestaurtinib_02572_R2,Plate:MR015",51.5 nM
same,potency estimated from few doses,"SIK2; compound concentrations:100 nM and 1000 nM (sheet 'Lestaurtinib' of Supplementary Table 1),run:Lestaurtinib_02572_R3,Plate:MR015",51.6 nM
same,potency estimated from few doses,"SIK2; compound concentrations:100 nM and 1000 nM (sheet 'Lestaurtinib' of Supplementary Table 1),run:Lestaurtinib_02577_R1,Plate:MR016",51.5 nM
same,potency estimated from few doses,"SIK2; compound concentrations:100 nM and 1000 nM (sheet 'Lestaurtinib' of Supplementary Table 1),run:Lestaurtinib_02577_R2,Plate:MR016",44.8 nM
same,potency estimated from few doses,"SIK2; compound concentrations:100 nM and 1000 nM (sheet 'Lestaurtinib' of Supplementary Table 1),run:Lestaurtinib_02577_R3,Plate:MR016",46.9 nM
same,potency estimated from few doses,"SIK2; compound concentrations:100 nM and 1000 nM (sheet 'Lestaurtinib' of Supplementary Table 1),run:Lestaurtinib_02584_R1,Plate:MR017",51 nM
same,potency estimated from few doses,"SIK2; compound concentrations:100 nM and 1000 nM (sheet 'Lestaurtinib' of Supplementary Table 1),run:Lestaurtinib_02584_R2,Plate:MR017",49.6 nM
